PubChem BioAssay AID1063 (University of Pittsburgh Molecular Library Screening Center, 2008)
Among all 200,000 compounds or so, about 18,000 (9%) were called active. The entries come from a sample that favours actives as a whole. Values without a mark were called inactive. No stated cut-off is given here; in the data, active means inhibition above about 50%; inactive means the rest.

experiment: Leishmania major promastigote growth inhibition, primary screen (AID 1063); conditions: Leishmania major promastigotes, resazurin fluorescence viability; at 10 µM; stronger effect = higher value;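 further: promastigotes grown with compound for 44 hours at 28 °C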

Compared with Cc1ccc(S(=O)(=O)N(C)C)cc1NC(=O)COC(=O)C1COc2ccccc2O1 (stereo not given), COc1ccc([N+](=O)[O-])cc1NC(=O)CCc1ccccc1 is lower in inhibition: 4.18% for the first, -3.05% for the second.

Compared with Fc1ccc2nc(N3CCCCC3)sc2c1, CSc1ncccc1C(=O)Nc1nc2ccc(F)cc2s1 is higher in inhibition: 2.6% for the first, 28.5% for the second.

First: CCn1c(SCC(=O)N(C)C2CCS(=O)(=O)C2)nnc1-c1cccs1 (stereo not given)
Second: CC(=O)c1cc(C#N)c(SCC(=O)Nc2nccs2)nc1C
The inhibition of the first is lower: -1.56% for the first, 1.83% for the second.

Going from COc1ccc(NC(=O)c2cc3nc(-c4ccccc4)cc(C)n3n2)cc1OC to COc1ccc(-c2cc(C(F)(F)F)nc(SCC(=O)Nc3ccc4c(c3)OCO4)n2)cc1OC, the inhibition falls from 19.4% to 0.67%.

Compared with CC(=O)N(CCCN(C)C)c1nc2ccc(C)cc2s1, CN(C)CCCN(C(=O)COc1ccccc1)c1nc2c(Cl)cccc2s1 is higher in inhibition: -6.81% for the first, 1.9% for the second.

First: CCCCCCCNc1nc(Cl)nc(NCCO)n1
Second: CC(=O)Cc1nsc(NC(=O)c2ccc(Cl)cc2Cl)n1
The inhibition of the first is lower: -8.89% for the first, -1.22% for the second.

Going from COc1ccccc1OCc1ccc(C(=O)N2CCN(C)CC2)o1 to COc1ccc(Br)cc1CN1CCN(C(=O)c2cccc(OC)c2OC)CC1, the inhibition rises from -7.4% to 0.16%.

First: CC(=O)c1ccc(N2CCN(S(=O)(=O)c3c(C)[nH]c(=O)[nH]c3=O)CC2)cc1
Second: O=C(/C=C/c1ccc(N2CCOCC2)cc1)c1ccccc1
The inhibition of the first is lower: -5.88% for the first, 13.2% for the second.

Going from Cc1oc2cc([N+](=O)[O-])c(O)c([N+](=O)[O-])c2c1C(=O)c1ccc(Br)cc1 to CC(=O)Nc1cccc([N+](=O)[O-])c1, the inhibition rises from -8.1% to -0.87%.

Compared with COc1cccc(CN(C)CC(=O)Nc2sc3c(c2C#N)CCC3)c1, COC(=O)c1sccc1NC(=O)c1cc(OC)c(OC)c(OC)c1 is higher in inhibition: -4.03% for the first, 8.27% for the second.

Going from O=C(CN1C(=O)CC(c2ccccc2)S(=O)(=O)c2ccccc21)NC1CCCC1 (stereo not given) to Cc1ccccc1-n1cc(CNC(=O)CC2C(=O)NCCN2C/C=C/c2ccccc2)cn1 (stereo not given), the inhibition falls from 5.62% to -1.38%.

Compared with COc1ccc(-n2cnnc2SCC(=O)Nc2cccc([N+](=O)[O-])c2)cc1, COc1ccc(-c2nnc3ccc(SCc4ccccc4)nn23)cc1 is higher in inhibition: -9.51% for the first, -3.51% for the second.

First: CC(C)CC(=O)NC(=S)NNC(=O)c1cccc([N+](=O)[O-])c1
Second: NS(=O)(=O)c1ccc(NC(=S)NNC(=O)c2cccs2)cc1
The inhibition of the first is higher: 7% for the first, -4.08% for the second.

First: Cn1c(-c2ccc(F)cc2)cnc1SCC(=O)NNC(=O)Cc1ccccc1
Second: CCOC(=O)c1ccccc1NC(=O)CSc1nc2ccccc2c(=O)[nH]1
The inhibition of the first is lower: 0.35% for the first, 6.6% for the second.

Compared with COC(=O)Cn1c2ccc(C)cc2c2nc(C)sc21, Cc1ccc(NC(=O)CSc2nc(CSc3ccc(C)cc3)cc(=O)[nH]2)cc1 is higher in inhibition: -6.29% for the first, -2.59% for the second.

Compared with CC(C)(C)C(=O)CSc1nc2ccccc2o1, O=C(NCc1ccccc1Cl)C1CCCO1 (stereo not given) is lower in inhibition: 4.86% for the first, -3.01% for the second.

Going from NC(=O)C[n+]1cccc(C(N)=O)c1 to N/C(=N\OC(=O)c1ccc([N+](=O)[O-])cc1)c1ccccn1, the inhibition rises from -3% to 1.71%.

Going from COn1c(-c2ccc(Cl)cc2Cl)nc2ncccc21 to CNc1nccc(-c2ccc(Cl)cc2)c1C#N, the inhibition rises from -6.75% to -6.29%.

Going from c1ccc(-n2nnnc2-c2cccnc2)cc1 to O=C(CCc1nnc(CCCCc2ccccc2)o1)NC(c1cccnc1)C(F)(F)F (stereo not given), the inhibition rises from -7.89% to 11.3%.

Compared with COc1ccccc1N1CCN(/N=C\C(Br)=C\c2ccccc2)CC1, O=C(Nc1ccccc1)N1CCN(C(=O)Nc2ccccc2)CC1 is lower in inhibition: -5.39% for the first, -5.42% for the second.

Compared with Cc1ccccc1-c1n[nH]c(=S)n1/N=C/c1ccc(-c2ccccc2Br)o1, CCN(CC)S(=O)(=O)c1cccc(-c2n[nH]c(=S)n2/N=C/c2ccc(C(=O)OC)cc2)c1 is higher in inhibition: 23% for the first, 27.8% for the second.

Going from Clc1ccc(N/N=C/c2cccs2)nn1 to O=C(Nc1ccc2oc(-c3ccc4ccccc4c3)nc2c1)c1cccs1, the inhibition rises from -2.51% to -1.1%.

First: C/C(N)=C(/C#N)C(=O)COC(=O)c1cc(-c2ccccc2)nc2ccc(Br)cc12
Second: C/C(N)=C(/C#N)C(=O)COC(=O)c1cc(-c2ccc(C)cc2)nc2ccccc12
The inhibition of the first is lower: -4.87% for the first, 18.1% for the second.

Going from O=C1CCC(=O)N1c1ccc(NCCc2ccccc2F)c([N+](=O)[O-])c1 to O=C(CCCCn1c(=O)[nH]c2ccccc2c1=O)NCc1ccc2c(c1)OCO2, the inhibition rises from -3.12% to 4.03%.

First: Cc1ccccc1C(=O)OC1OC(=O)C(Cl)=C1Nc1ccccc1 (stereo not given)
Second: O=[N+]([O-])/C(N=Nc1ccccc1)=N\Nc1ccccc1
The inhibition of the first is higher: 2.63% for the first, 0.84% for the second.

Going from COc1ccc(C(=O)COC(=O)c2nn(C)c(=O)c3ccccc23)c(OC)c1 to COc1ccc(-n2c(O)c(C=NCC(c3ccco3)N3CCCC3)c3ccccc3c2=O)cc1OC (stereo not given), the inhibition rises from -4.39% to 2.68%.

First: FC(F)Oc1ccc(NC(=S)NCc2ccco2)cc1Cl
Second: Cc1ccc(S(=O)(=O)NCCC(=O)Nc2ccc(C)c(Cl)c2)cc1C
The inhibition of the first is higher: 12.2% for the first, 4.01% for the second.

First: CC(C)Cn1c(N)c(C(=O)COC(=O)CN2C(=O)C3CC=CCC3C2=O)c(=O)n(C)c1=O (stereo not given)
Second: CCCCN(C(=O)/C=C/c1ccco1)c1c(N)n(CC(C)C)c(=O)[nH]c1=O
The inhibition of the first is higher: 0.69% for the first, -4.4% for the second.

First: CCOc1cccc(/C=N/N2C(=O)CSC2=S)c1O
Second: CC(=O)n1c(C=Nc2ccccc2)c(O)c2ccccc21
The inhibition of the first is lower: 2.44% for the first, 4.07% for the second.

Going from CCOC(=O)c1oc2c(CN3CCN(CCO)CC3)c(O)c(CC)cc2c(=O)c1-c1nc2ccccc2s1 to O=c1[nH]c(CN2CCOCC2)nc2scc(-c3ccccc3)c12, the inhibition falls from -5.26% to -8.93%.

First: COc1cc(OC)nc(S(C)(=O)=O)n1
Second: COc1cc(OC)cc(-c2nnc(N(C)C(=O)c3ccncc3)s2)c1
The inhibition of the first is higher: -0.01% for the first, -3.83% for the second.

First: CS(=O)(=O)N(CC(=O)Nc1ccc(Cl)c(Cl)c1)C1CCCCC1
Second: O=C(CSCc1ccc(Br)cc1)Nc1ccc(S(=O)(=O)N2CCCCCC2)cc1
The inhibition of the first is higher: 15.8% for the first, 6.78% for the second.

Going from O=C(NNC(=O)C1CCN(c2ncccn2)CC1)c1ccccc1 to O=S(=O)(c1ccc(-c2ccccc2)cc1)N1CCCC1, the inhibition rises from -7.74% to -7.57%.

First: O=C(Cn1nnc(-c2ccccc2)n1)NCc1ccc2c(c1)OCO2
Second: O=C(Cc1cccc2ccccc12)Nc1ccc2oc(-c3ccccc3)nc2c1
The inhibition of the first is lower: -6.91% for the first, 40.6% for the second.

Compared with Cc1ccc(/C=N/NC(=O)COc2ccccc2-c2ccccc2)cc1, CN(Cc1nc2ccccc2c(=O)[nH]1)Cc1cc(=O)oc2ccc3ccccc3c12 is higher in inhibition: 4.74% for the first, 14.2% for the second.

First: CCOc1cc(N2CCOCC2)c(OCC)cc1NC(=O)C1=NN(c2cccc(C)c2)C(=O)CC1
Second: COc1cc(NC(=S)N2CCCC(C)C2)cc(OC)c1OC (stereo not given)
The inhibition of the first is higher: 13.6% for the first, 4.64% for the second.

Going from CCN(CC(=O)NC(=O)NCc1ccccc1)Cc1nc2ccccc2c(=O)[nH]1 to COc1cc(/C=C/C(=O)OCC(=O)NC(=O)NCc2ccccc2)ccc1OCC#N, the inhibition rises from -3.9% to -1.09%.

Compared with CCCCNS(=O)(=O)c1ccc(S(=O)(=O)n2cnc3ccccc32)cc1, O=C(OCc1ccc([N+](=O)[O-])cc1)c1ccccn1 is higher in inhibition: -3.46% for the first, -0.28% for the second.

Compared with CC(=O)c1ccccc1NC(=O)CC1(CC(=O)O)CCCCC1, CCOC(=O)C1=NOC(Cn2cc(C(C)=O)c(=O)[nH]c2=O)C1 (stereo not given) is lower in inhibition: 3.25% for the first, 1.88% for the second.

In the case of Fc1ccc2nc(Nc3nc4c(s3)CCCC4)sc2c1, the inhibition is reported as 77.9% (active).
In the case of COc1cccc2sc(N(CCCN(C)C)C(=O)C(c3ccccc3)c3ccccc3)nc12, the inhibition is reported as 94.5% (active).
In the case of COc1cc2c(C(=O)N3CCN(C)CC3)c(CSc3ccccc3)n(C)c2cc1Br, the inhibition is reported as 50.6% (active).
With COC(=O)Cn1c(=NC(=O)c2cc(OC)c(OC)c(OC)c2)sc2cc(OC)ccc21 the inhibition was 55.3% (active).
With CCN(CC)CCNc1nc(-c2ccc(OC(F)F)cc2)c(C)s1 the inhibition was 99.4% (active).
With S=c1[nH]nc(-c2cccnc2)n1/N=C/C(Cl)=C\c1ccccc1 the inhibition was 86% (active).
For Cc1cc(-c2n[nH]c(=S)n2/N=C/C(Br)=C/c2ccccc2)n[nH]1, the inhibition was 88.5% (active).
In the case of C/C(N)=C(/C#N)C(=O)COC(=O)c1cc(-c2cccc(Br)c2)nc2ccccc12, the inhibition is reported as 59.9% (active).
For Cc1ccc(CC(=O)Nc2ccc(OC(F)F)c(Cl)c2)cc1C, the inhibition was 91.2% (active).
With COc1ccc(-c2cc(C(F)(F)F)nc(S(C)(=O)=O)n2)cc1OC the inhibition was 71.7% (active).
For CN(CC(=O)Nc1ccc(S(=O)(=O)N2CCCC2)cc1)Cc1ccc(Cl)c(Cl)c1, the inhibition was 92% (active).
With O=C1N(Cc2ccc3c(c2)OCO3)c2ccccc2C1(O)c1c[nH]c2ccccc12 (stereo not given) the inhibition was 88.9% (active).
With CCN(Cc1nc2ccccc2c(=O)[nH]1)Cc1cc(=O)oc2cc(C)c(C)cc12 the inhibition was 73.8% (active).
For O=S(=O)(c1ccc(Br)cc1)n1ccc2ccccc21, the inhibition was 90.7% (active).
In the case of N/C(=N\OC(=O)Cc1ccc([N+](=O)[O-])cc1)c1ccccn1, the inhibition is reported as 98.7% (active).
In the case of CCCCCC(=O)Nc1ccc2oc(-c3ccncc3)nc2c1, the inhibition is reported as 96.4% (active).
For CC(CCc1ccccc1)NCC(O)c1cccc([N+](=O)[O-])c1 (stereo not given), the inhibition was 59.5% (active).
